Test results published in PubChem BioAssay AID651899 (Broad Institute, 2012).
Entries with a potency or affinity are not part of this list. Active and inactive are the calls of the source. No rule for the calls is given here.

Experiment: HEK293 cell viability loss – plate reader, cherry-pick, cytotoxicity control, dose response (AID 651899);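 also: cells exposed to compound for 48 hours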
Settings: series mostly up to 26 µM

Row | Structure (SMILES) | outcome
1 | COc1ccc(CCN(C)c2ccc(C(N)=O)cc2[N+](=O)[O-])cc1OC | inactive
2 | CCCc1c(OCCCOc2ccc(OCC(=O)O)cc2)ccc(C(C)=O)c1O | inactive
3 | Cc1ccc(NC(=O)CSc2nc(=O)n(CCCN3CCOCC3)c3c2CCCC3)cc1F | inactive
4 | N#C[C@H]1[C@@H](c2ccccc2)[C@@H](CO)N1C(=O)Nc1cccc(F)c1 | inactive
5 | CC1(C)CC(=O)C=C(c2ccc3ncccc3c2)C1 | inactive
6 | O=C(O)CN1C(=O)/C(=C\c2cc(Br)ccc2OCc2ccc([N+](=O)[O-])cc2)SC1=S | inactive
7 | NC(=O)c1ccc(Oc2cccc3cccnc23)c([N+](=O)[O-])c1 | inactive
8 | O=C(CSc1nc2c(c(=O)n1-c1ccccc1)SCC2)N1CCOCC1 | inactive
9 | O=C1CCCc2c1cc(C(=O)NCCCN1CCOCC1)c(=O)n2-c1ccc(Cl)cc1 | inactive
10 | O=C(N[C@@H]1CC[C@H](CCn2cc(-c3cccnc3)nn2)O[C@@H]1CO)c1ccccc1F | inactive
11 | CC(=O)Nc1ccc2nc(-c3cccnc3)[nH]c2c1 | inactive
12 | Clc1ccc(CSc2nnc(-c3cccnc3)o2)cc1 | inactive
13 | CC(Oc1cc2oc(=O)c3c(c2cc1Cl)CCC3)C(=O)NCc1cccnc1 (stereo not given) | inactive
14 | O=C(CSc1nc2cc(C(=O)O)ccc2c(=O)n1-c1ccc(F)cc1)Nc1ccc(F)c(F)c1F | inactive
15 | CC(=O)CSc1nnc(CSc2ncccn2)n1C1CCCCC1 | inactive
16 | O=C(c1ccccc1F)N1CC[C@@H]2[C@H](CO)Nc3ccc(Br)cc3[C@@H]21 | inactive
17 | Cc1c(C(N)=O)sc(N)c1C(=O)OC(C)C | inactive
18 | O=C(Nc1ccc(F)c(F)c1)c1ccc(-n2cncn2)c([N+](=O)[O-])c1 | inactive
19 | COc1ccc(F)cc1C(=O)C1CCCN(C(=O)c2ccc(C(C)=O)s2)C1 (stereo not given) | inactive
20 | C/C=C/c1ccc2c(c1)O[C@@H](CN(C)C(=O)Nc1ccc(OC)cc1)[C@@H](C)CN([C@@H](C)CO)S2(=O)=O | inactive
